Screening results deposited in PubChem BioAssay by The Scripps Research Institute Molecular Screening Center.
NOTCH agonist = agonists of NOTCH signaling; actives 0.4% (n = 15,000); NOTCH signaling luciferase reporter cells, luminescence; activation, % at 2.5 µM; in the data active = activation above about 2.2%
Nox1 inh = inhibitors of human NADPH oxidase 1 (Nox1); HT29 cells, luminol chemiluminescence ROS; inhibition, % at 6.7 µM; actives 0.81% (n = 16,000); AID 1792
Target sequence (Q9Y5S8 whole entry, looked up): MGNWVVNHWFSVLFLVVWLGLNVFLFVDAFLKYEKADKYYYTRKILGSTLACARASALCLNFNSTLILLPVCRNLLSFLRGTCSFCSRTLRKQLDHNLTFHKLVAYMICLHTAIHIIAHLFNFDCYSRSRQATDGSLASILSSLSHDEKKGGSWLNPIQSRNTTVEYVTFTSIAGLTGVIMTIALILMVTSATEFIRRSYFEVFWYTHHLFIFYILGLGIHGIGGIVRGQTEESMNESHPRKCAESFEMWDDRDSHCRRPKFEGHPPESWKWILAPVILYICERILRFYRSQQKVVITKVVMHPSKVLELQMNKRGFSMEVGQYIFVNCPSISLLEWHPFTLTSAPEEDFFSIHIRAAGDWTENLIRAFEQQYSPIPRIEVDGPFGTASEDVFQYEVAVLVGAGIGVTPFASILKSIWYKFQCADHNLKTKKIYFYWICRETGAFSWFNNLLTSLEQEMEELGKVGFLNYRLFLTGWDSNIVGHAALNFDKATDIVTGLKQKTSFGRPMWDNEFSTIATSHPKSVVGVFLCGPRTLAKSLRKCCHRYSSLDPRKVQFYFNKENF
PME-1 Maybr inh = Maybridge compound blocking human PME-1. AID 2291. recombinant PME-1, FP-Rh probe fluorescence polarization. inhibition, % at 9 µM. actives 0.5% (n = 16,000). Q9Y570; in the data active = inhibition above about 30%
luminol inh ctr = luminol signal inhibition, Nox1 inhibitor counter-screen. HRP/luminol/H2O2 chemiluminescence counterscreen. inhibition, % at 6.7 µM. actives 0.4% (n = 16,000). AID 1823; note: reference of the scale not given here
* hit, by the source's call; . = no result shown. Most compounds without a hit are left out; they make up all but 2.1% or so of the library. Cut-off read from the data, not from the text of the source, unless noted: active = inhibition above about 75%; inactive = the rest.

SMILES | NOTCH agonist | Nox1 inh | PME-1 Maybr inh | luminol inh ctr
O=C(O)c1c(-c2cccs2)nnc2ccccc12 | -1 | -8 | 1 | -3
Cc1cc2c(N)cccc2nn1 | -1 | 45 | 106* | 6
C/C(=N/NC(=S)NC1CCCCC1)c1sc(-c2cccs2)nc1C | 0 | -13 | 2 | 3
O=[N+]([O-])c1cc(Cl)c(-n2cccc2)cc1N1CCCCC1 | 0 | -73 | 1 | 3
CC(=O)OC1C[C@H](n2cc(C)c(=O)[nH]c2=O)O[C@@H]1COS(=O)(=O)c1ccc(C)cc1 (stereo partly specified) | 3.0* | -58 | 0 | 2
Cc1cc(C(=O)NNC(=O)Nc2ccc(Cl)cc2)no1 | 0 | -40 | 2 | 68
COC(=O)c1cnc(N2CCCN(S(=O)(=O)c3cccc4nonc34)CC2)nc1C(F)(F)F | 0 | -31 | -3 | 3
COc1ccccc1N1CCN(C(=O)C(C)N2CCCc3cc(C)ccc32)CC1 (stereo unspecified) | -1 | 11 | 71* | -11
CCCn1c(=O)c2oc(C)cc2n(-c2ccccc2C)c1=O | 2 | -26 | 3 | -5
CC1CN(c2ccc(NS(=O)(=O)c3ccccc3)cc2C(=O)O)CC(C)O1 (stereo unspecified) | 0 | 84* | -1 | 41
COc1cc2c(cc1OC)C(C)N(C(=O)c1sc3ccccc3c1Cl)CC2 (stereo unspecified) | -6 | -21 | 52* | 2
N=C(N)SCc1csc2ccccc12 | 2.4* | 24 | 3 | -6
COc1cc2c(cc1OC)C(C)N(C(=O)c1sc(-c3cnccn3)nc1C)CC2 (stereo unspecified) | 0 | -21 | 10 | -7
OC(CSc1nc2cccnc2s1)C(F)(F)F (stereo unspecified) | 0 | -12 | 2 | -5
CNc1ccc(Cl)cc1C(=O)NC1CC(C)CC(C)(C)C1 (stereo unspecified) | 2.6* | -8 | 1 | -1
N#CCC(=O)NNC(=S)Nc1ccccc1 | 0 | 90* | 2 | 18
Cc1onc(-c2c(F)cccc2Cl)c1NC(=O)OCc1sccc1-n1c(C)ccc1C | . | -65 | 1 | -1
Cc1c(C(=O)Nc2ccc(Cl)cc2)sc2nc(C(F)(F)F)nn12 | 0 | -3 | 0 | -1
Cc1cc(COC(=O)Nc2ccc(Cl)cc2)no1 | 0 | -18 | -3 | 4
CN1CCN(c2ccc(NS(=O)(=O)c3cccc(C(F)(F)F)c3)cc2)CC1 | 0 | 94* | 2 | 67
O=C(CSc1ccccc1[N+](=O)[O-])NNC(=S)Nc1cccc(C(F)(F)F)c1 | 0 | -50 | 13 | 3
CC(=O)Oc1ccc2ccccc2c1-c1c(OC(C)=O)ccc2ccccc12 | 0 | 3 | 8 | -3
Cn1ncc2c(NNC(=O)c3cc(Cl)cc(Cl)c3)ncnc21 | -4 | 29 | -1 | 0
FC(F)(F)c1[nH]ncc1-c1ccccc1 | 0 | 12 | 1 | 2
O=c1c2ccccc2c(=O)n2n1CC=CC2 | 0 | 3 | 2 | 3
SMILES | NOTCH agonist | Nox1 inh | PME-1 Maybr inh | luminol inh ctr
c1ccc2c(c1)-c1ccccc1C2c1ccncc1 | 2.3* | 23 | -10 | -7
CC1CN(c2ccccc2OC(=O)Nc2ccc(OC(F)(F)F)cc2)CC(C)O1 (stereo unspecified) | 0 | 101* | -12 | 15
CC(=O)c1cc([N+](=O)[O-])c(Sc2ccc(Cl)cc2)s1 | -1 | -89 | 3 | 4
O=C(CSc1nnc(SCC(=O)c2cccc([N+](=O)[O-])c2)s1)c1cccc([N+](=O)[O-])c1 | 0 | 18 | 4 | 92*
O=C(N/C=C/c1cccs1)NCc1ccc(C(F)(F)F)cc1 | 0 | -22 | -47 | 1
S=c1[nH]nc(Cc2ccsc2)n1Cc1ccccc1 | 0 | 21 | 3 | 93*
CNc1cc(C)nc(-c2csc(C)n2)n1 | 0 | 16 | 6 | -7
Cn1c(CC2Sc3ccccc3NC2=O)nnc1SCC(=O)Nc1cccc(C(F)(F)F)c1 (stereo unspecified) | 0 | 17 | 6 | 93*
COC(=O)c1ccc(S(=O)(=O)NNC(=O)c2c(O)c3sccc3[nH]c2=O)n1C | 0 | -31 | 0 | 78*
CC(=O)Nc1cccc(OCCOc2cccc(NC(C)=O)c2)c1 | 0 | -70 | -1 | 2
FC(F)(F)c1cnc(NCCCNC(=S)Nc2cccnc2)c(Cl)c1 | 2.8* | 25 | 6 | -3
O=C(c1ccc(C#Cc2ccccc2)o1)N1CCOCC1 | 0 | -6 | -3 | -2
CN(C)c1cc(NNS(=O)(=O)c2cccc(C(F)(F)F)c2)nc(N(C)C)c1C#N | -1 | 66 | 6 | 80*
O=C(O)CCCNS(=O)(=O)c1ccc([N+](=O)[O-])cc1 | 0 | -6 | 6 | -2
